Whole data set: some 39,000 sequences, median “fluorescence intensity (a.u.)” near 4,300, cut for the highest 2% near 39,000. Shown is part of a subset that was picked to be rich in the highest values.
molecular target: T1, OsSMF1 (Oryza sativa, UniProt Q6ZLB0 1-436); assay: protein-binding microarray (RPBM); PBS, 2% BSA, 51.3 ng/ul salmon testes DNA, 50 uM zinc acetate, 200 nM TF, 25 C, 1 h; high values mean tight binding; details: protein: recombinant; tags: N-terminal polyhistidine and DsRed monomer fusion (pET32a); chain copies: 2; label: CyDye5-dUTP incorporated in the synthesized complementary strand; 3' TTTTT single-stranded linker to array surface; dsDNA, one strand shown
T1 sequence: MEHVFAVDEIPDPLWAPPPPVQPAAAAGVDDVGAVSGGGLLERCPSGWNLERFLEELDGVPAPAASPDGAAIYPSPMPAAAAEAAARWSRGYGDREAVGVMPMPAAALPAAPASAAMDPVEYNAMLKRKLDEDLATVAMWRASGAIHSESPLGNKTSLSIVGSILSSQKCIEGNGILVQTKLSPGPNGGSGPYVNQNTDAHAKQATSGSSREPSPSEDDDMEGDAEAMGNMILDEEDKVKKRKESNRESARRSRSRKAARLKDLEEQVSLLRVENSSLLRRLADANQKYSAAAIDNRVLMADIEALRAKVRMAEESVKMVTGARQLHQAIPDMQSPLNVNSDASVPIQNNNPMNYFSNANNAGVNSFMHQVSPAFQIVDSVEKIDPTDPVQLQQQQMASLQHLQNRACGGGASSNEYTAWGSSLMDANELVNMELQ
Procedure, shortened: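 In PBS with 2% BSA, salmon testes DNA and 50 µM zinc acetate, 200 nM protein was incubated on a custom Agilent array at 25 °C for 1 h and then washed off. The array had been made double-stranded by primer extension with Cy5-dUTP and blocked with 2% BSA. The proteins were transcription factors fused N-terminally to polyhistidine and DsRed, expressed in E. coli BL21-CodonPlus and purified on Ni–NTA. The binding signal is per-feature fluorescence intensity (arbitrary units) from an Axon 4000B scanner.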

How did the binding signal turn out when “TGAGAGGTCTACATCATTACATGTCAAGACAAGACTACCACGGAGTCACCTAGTGCAG” was run?
The binding signal was 4540 fluorescence intensity (a.u.).

How did the binding signal turn out when “GTTTATTCCAAGTGGTGGATGCTGATGAATTAAGTATATACGGAGTCACCTAGTGCAG” was run?
The binding signal was 3140 fluorescence intensity (a.u.).

For “GCAGATCTTGACTATCTCCACGGGATATATACACGGCGGCCGGAGTCACCTAGTGCAG”, which binding signal is on record?
The binding signal was 22300 fluorescence intensity (a.u.).

With “GGTTGATTATTCCGTCGGCGTCAGCCATCAGGTGCATCACCGGAGTCACCTAGTGCAG” as the sequence, how does the binding signal read?
Its binding signal is 3270 fluorescence intensity (a.u.).

For “GGATTTAACACTAGAGACCCTAATTTTGCTGCTCAGGCGACGGAGTCACCTAGTGCAG”, which binding signal is on record?
The binding signal was 28500 fluorescence intensity (a.u.).

Which binding signal does the source give for “TGAGAATACCAGATGACAAAAGGTGACAGTAGTTAGGAACCGGAGTCACCTAGTGCAG” here?
The binding signal was 4190 fluorescence intensity (a.u.).

“GGCAACGCACCACGCTGCACGCGTCCGTGGTCGCCGCGAACGGAGTCACCTAGTGCAG” was tested. Which binding signal did it give?
The binding signal was 3150 fluorescence intensity (a.u.).

For “CTCCCGCCGTGGCACGCGCGACGTGCCGCGTGCGCACAGGCGGAGTCACCTAGTGCAG”, which binding signal is on record?
Its binding signal is 46800 fluorescence intensity (a.u.).

How did the binding signal turn out when “CTGCCGGTGGACGGCGGCGGAGAGCTGACTAGCCGAGCCGCGGAGTCACCTAGTGCAG” was run?
The binding signal was 3520 fluorescence intensity (a.u.).

Which binding signal does the source give for “ATATATTCTATGTGGTCTGCCCACACGCAAGCATGAGCTCCGGAGTCACCTAGTGCAG” here?
Its binding signal is 3740 fluorescence intensity (a.u.).

“TAAATAATTGCCATTGCCATGCTGCCACGTGTCATGGGACCGGAGTCACCTAGTGCAG” was tested. Which binding signal did it give?
The binding signal was 49900 fluorescence intensity (a.u.).

Which binding signal does the source give for “AACAGCTCAATTAATTAATCGCCCACACCGAAGCGCGCACCGGAGTCACCTAGTGCAG” here?
The binding signal was 39800 fluorescence intensity (a.u.).

How did the binding signal turn out when “ACCGACGCGGACAGCCACAGTCCAGTCACACACCACACCACGGAGTCACCTAGTGCAG” was run?
Its binding signal is 5320 fluorescence intensity (a.u.).

With “TCCGAACATCCGCGTGTCTGCTTCTGCGCCAGCCCGAGCCCGGAGTCACCTAGTGCAG” as the sequence, how does the binding signal read?
The binding signal was 44300 fluorescence intensity (a.u.).

With “AGAGGAAGAGGAAGAAGAGGTCATTCCGCCACGTCCCGGACGGAGTCACCTAGTGCAG” as the sequence, how does the binding signal read?
Its binding signal is 7090 fluorescence intensity (a.u.).

Which binding signal does the source give for “AAGAGATGGGGATTAAACCAATTGGGCCGAAAGATATGTCCGGAGTCACCTAGTGCAG” here?
The binding signal was 41200 fluorescence intensity (a.u.).

With “TTTCTAATTCGTCATTCACCTCTCTCCTCCATCTCTACCCCGGAGTCACCTAGTGCAG” as the sequence, how does the binding signal read?
The binding signal was 3520 fluorescence intensity (a.u.).

“GTCCGTCGCGCGTCACCGCGTGCCTCGCCACGCCCACGCCCGGAGTCACCTAGTGCAG” was tested. Which binding signal did it give?
Its binding signal is 5090 fluorescence intensity (a.u.).

For “TGTTCCTCCACGTCGCTCCGCCGCTCCGCCCGCCTTGCTTCGGAGTCACCTAGTGCAG”, which binding signal is on record?
The binding signal was 5090 fluorescence intensity (a.u.).

“TCCAGATCTTGGCGCCGCCGGATCCCGTCAGTCTCCACAACGGAGTCACCTAGTGCAG” was tested. Which binding signal did it give?
Its binding signal is 48300 fluorescence intensity (a.u.).

Which binding signal does the source give for “TGCATAAGTGTCCGTACCAGTACGGTCAGAGTGACATATGCGGAGTCACCTAGTGCAG” here?
Its binding signal is 3770 fluorescence intensity (a.u.).

With “CAGAGGCAAACGTACGTGGAGGCAGGAGGAGTGGTCACCGCGGAGTCACCTAGTGCAG” as the sequence, how does the binding signal read?
Its binding signal is 4440 fluorescence intensity (a.u.).

How did the binding signal turn out when “AGAGGCATGGGAGTCATGTTCAGGGTGATGGGAGATGGAGCGGAGTCACCTAGTGCAG” was run?
The binding signal was 3260 fluorescence intensity (a.u.).

Which binding signal does the source give for “TTCTCCCACCGCATCCTCTCTCCCCTTGAGTATTTACTTTCGGAGTCACCTAGTGCAG” here?
The binding signal was 3420 fluorescence intensity (a.u.).

“TCCATACATTATTGACGTAATCATAAATATACATCCATGTCGGAGTCACCTAGTGCAG” was tested. Which binding signal did it give?
The binding signal was 3360 fluorescence intensity (a.u.).

“GCAACGGAAGAGATGAGGAGATGACTCGGATGAGCGGAAGCGGAGTCACCTAGTGCAG” was tested. Which binding signal did it give?
The binding signal was 3180 fluorescence intensity (a.u.).

“ACTTAATAAAATCAAACGTCACAGTTCCGTACTTTTCAGTCGGAGTCACCTAGTGCAG” was tested. Which binding signal did it give?
Its binding signal is 35900 fluorescence intensity (a.u.).

With “TTCGTGTGCCTAGGAAAATGGTATCCAAACCCCTCAAAATCGGAGTCACCTAGTGCAG” as the sequence, how does the binding signal read?
Its binding signal is 4190 fluorescence intensity (a.u.).

How did the binding signal turn out when “AAACGATAATATACCTTGTATAGTCATCCAACTCTTATTTCGGAGTCACCTAGTGCAG” was run?
Its binding signal is 3630 fluorescence intensity (a.u.).

“AATTATCATAAAACAACATATTTAAACCATGGTAACATAACGGAGTCACCTAGTGCAG” was tested. Which binding signal did it give?
The binding signal was 6200 fluorescence intensity (a.u.).

“ATACCATATGAGCAAATACGCAGGAATCAGTACTGTATTTCGGAGTCACCTAGTGCAG” was tested. Which binding signal did it give?
The binding signal was 39500 fluorescence intensity (a.u.).

“CTTTTCACGGATCCTAATTTTGACAGGCAAAGAAAGAAAGCGGAGTCACCTAGTGCAG” was tested. Which binding signal did it give?
Its binding signal is 41700 fluorescence intensity (a.u.).
